Results taken from ChEMBL document CHEMBL3988442, “University of Dundee, Small-Polar-MMV Screening Library” (2021).
For part of these data: Measured potencies and affinities stand elsewhere.

Legend:
Parameters in all cases: scale not given: direction of the effect not stated beside the values
[1] = target: Protein translocase subunit SecA (Escherichia coli (strain K12)) (UniProt P10408); assay: Assay to Identify E. coli SecA ATPase Inhibitors; format: functional; details: 30 µM
[2] = target: T1, Ubiquitin-activating enzyme e1, putative (Leishmania donovani (strain BPK282A1)) (UniProt E9BSI1); assay: Leishmania donovani Ubiquitin Activating Enzyme (LdE1); format: functional; details: 30 µM
T1 sequence (whole entry): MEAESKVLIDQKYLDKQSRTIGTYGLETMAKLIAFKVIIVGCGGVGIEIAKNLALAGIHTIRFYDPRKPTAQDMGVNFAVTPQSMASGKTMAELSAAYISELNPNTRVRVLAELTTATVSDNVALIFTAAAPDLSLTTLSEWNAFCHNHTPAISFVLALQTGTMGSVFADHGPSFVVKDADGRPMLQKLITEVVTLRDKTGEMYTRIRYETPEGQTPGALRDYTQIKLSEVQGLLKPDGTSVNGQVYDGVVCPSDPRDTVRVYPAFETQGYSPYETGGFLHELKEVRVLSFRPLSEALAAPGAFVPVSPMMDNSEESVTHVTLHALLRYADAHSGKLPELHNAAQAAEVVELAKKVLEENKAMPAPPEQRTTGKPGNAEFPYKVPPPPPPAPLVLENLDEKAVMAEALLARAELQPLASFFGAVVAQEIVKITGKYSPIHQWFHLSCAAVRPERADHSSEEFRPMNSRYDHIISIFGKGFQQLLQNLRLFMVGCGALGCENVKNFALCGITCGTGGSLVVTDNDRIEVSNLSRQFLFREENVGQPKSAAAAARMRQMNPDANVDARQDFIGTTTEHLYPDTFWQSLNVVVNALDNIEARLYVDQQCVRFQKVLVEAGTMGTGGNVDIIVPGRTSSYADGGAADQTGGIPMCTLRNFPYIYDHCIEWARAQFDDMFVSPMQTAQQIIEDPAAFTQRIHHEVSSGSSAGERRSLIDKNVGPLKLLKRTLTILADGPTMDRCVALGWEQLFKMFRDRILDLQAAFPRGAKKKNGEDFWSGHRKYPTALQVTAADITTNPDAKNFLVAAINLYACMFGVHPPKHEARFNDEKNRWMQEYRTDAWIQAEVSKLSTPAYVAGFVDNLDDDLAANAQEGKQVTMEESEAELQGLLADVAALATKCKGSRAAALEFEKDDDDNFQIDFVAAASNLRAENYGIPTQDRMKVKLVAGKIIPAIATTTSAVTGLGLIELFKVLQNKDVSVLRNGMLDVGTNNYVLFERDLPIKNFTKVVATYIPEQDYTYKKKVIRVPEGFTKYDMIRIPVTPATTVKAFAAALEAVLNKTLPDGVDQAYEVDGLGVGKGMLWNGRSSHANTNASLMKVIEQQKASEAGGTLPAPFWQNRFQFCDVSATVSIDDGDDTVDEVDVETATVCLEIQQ

[3] = target: Sialic acid-binding Ig-like lectin 9 (Homo sapiens) (UniProt Q9Y336); assay: Hs-Siglec9 ALPHAscreen SOP 20170721; details: 10 µM
Trypanosoma cruzi = assay: Trypanosoma cruzi phosphomannomutase and mannose-1-phosphate guanylyltransferase assay; format: functional; details: 10 µM
[4] = target: T2, Arginase-2, mitochondrial (Homo sapiens) (UniProt P78540); assay: in vitro enzyme assay to detect the production of urea directly proportional to the activity of Arginase II; format: functional; details: 33.3 µM; note: in the data most compounds retested in dose-response had high values
T2 sequence (whole entry): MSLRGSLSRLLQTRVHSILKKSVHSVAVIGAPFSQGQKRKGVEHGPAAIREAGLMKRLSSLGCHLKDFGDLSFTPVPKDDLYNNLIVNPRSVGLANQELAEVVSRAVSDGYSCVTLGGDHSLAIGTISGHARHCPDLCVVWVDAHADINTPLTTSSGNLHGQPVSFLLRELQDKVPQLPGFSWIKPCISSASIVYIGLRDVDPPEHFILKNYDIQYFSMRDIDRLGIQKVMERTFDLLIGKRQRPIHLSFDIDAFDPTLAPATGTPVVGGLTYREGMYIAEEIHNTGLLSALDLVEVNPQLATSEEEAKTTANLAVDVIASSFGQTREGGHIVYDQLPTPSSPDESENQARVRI

[5] = target: T3, Proteasome subunit beta (Trypanosoma cruzi) (UniProt O96673); assay: Trypanosoma cruzi proteasome chymotrypsin-like activity (TcProtChymo) assay.; note: in the data most compounds retested in dose-response had high values; format: functional; details: 9.37 µM
T3 sequence (whole entry): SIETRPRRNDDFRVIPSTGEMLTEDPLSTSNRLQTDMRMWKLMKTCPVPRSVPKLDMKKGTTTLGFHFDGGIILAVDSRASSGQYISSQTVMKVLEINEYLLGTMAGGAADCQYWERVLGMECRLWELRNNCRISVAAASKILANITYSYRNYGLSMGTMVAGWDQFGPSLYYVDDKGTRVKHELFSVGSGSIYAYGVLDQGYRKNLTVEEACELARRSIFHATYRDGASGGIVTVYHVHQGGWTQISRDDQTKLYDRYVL

Homo sapiens = organism: Homo sapiens; assay: To identify inhibition of the IFN signalling (Jak-Stat) pathway via expression of an eGFP reporter gene under the control of an IFN-stimulated response element (ISRE) containing MxA promoter.; format: functional; details: 30 µM
[6] = target: T4, Tyrosyl-tRNA synthetase, putative (Trypanosoma cruzi (strain CL Brener)) (UniProt Q4DSP6); assay: Trypanosoma cruzi tyrosyl tRNA synthetase (TcYRS) _High Tyrosine SOP; format: functional; details: 30 µM; note: in the data most compounds retested in dose-response had high values
T4 sequence (whole entry): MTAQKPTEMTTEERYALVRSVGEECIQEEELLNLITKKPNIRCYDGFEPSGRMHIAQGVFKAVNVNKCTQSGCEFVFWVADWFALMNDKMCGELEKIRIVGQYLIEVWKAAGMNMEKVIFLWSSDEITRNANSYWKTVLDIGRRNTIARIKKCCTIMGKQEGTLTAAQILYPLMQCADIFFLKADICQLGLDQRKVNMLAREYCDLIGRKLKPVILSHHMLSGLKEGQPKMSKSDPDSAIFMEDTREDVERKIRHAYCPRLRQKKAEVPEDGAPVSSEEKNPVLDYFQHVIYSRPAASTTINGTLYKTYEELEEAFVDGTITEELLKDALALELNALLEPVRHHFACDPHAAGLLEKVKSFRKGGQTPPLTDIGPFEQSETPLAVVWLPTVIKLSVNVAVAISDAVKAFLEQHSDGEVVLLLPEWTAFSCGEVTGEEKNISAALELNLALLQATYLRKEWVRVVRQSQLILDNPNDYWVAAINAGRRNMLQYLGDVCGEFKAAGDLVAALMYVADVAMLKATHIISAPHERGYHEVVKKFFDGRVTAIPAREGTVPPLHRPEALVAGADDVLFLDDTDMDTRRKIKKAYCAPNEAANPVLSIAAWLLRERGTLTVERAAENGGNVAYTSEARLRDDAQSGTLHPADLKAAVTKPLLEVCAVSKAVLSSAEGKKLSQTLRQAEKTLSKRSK

[7] = target: T4, Tyrosyl-tRNA synthetase, putative (Trypanosoma cruzi (strain CL Brener)); assay: Trypanosoma cruzi tyrosyl tRNA synthetase (TcYRS) SOP; format: functional; details: 30 µM
[8] = target: Chromo domain-containing protein 1 (Saccharomyces cerevisiae (strain ATCC 204508 / S288c) (Baker's yeast)) (UniProt P32657); assay: ScCHD-1 Enzyme Inhibition Assay; format: functional; details: 30 µM; note: in the data most compounds retested in dose-response had high values
Sequence of Chromo domain-containing protein 1 (Saccharomyces cerevisiae (strain ATCC 204508 / S288c) (Baker's yeast)) (P32657 whole entry, the tested form may be a part): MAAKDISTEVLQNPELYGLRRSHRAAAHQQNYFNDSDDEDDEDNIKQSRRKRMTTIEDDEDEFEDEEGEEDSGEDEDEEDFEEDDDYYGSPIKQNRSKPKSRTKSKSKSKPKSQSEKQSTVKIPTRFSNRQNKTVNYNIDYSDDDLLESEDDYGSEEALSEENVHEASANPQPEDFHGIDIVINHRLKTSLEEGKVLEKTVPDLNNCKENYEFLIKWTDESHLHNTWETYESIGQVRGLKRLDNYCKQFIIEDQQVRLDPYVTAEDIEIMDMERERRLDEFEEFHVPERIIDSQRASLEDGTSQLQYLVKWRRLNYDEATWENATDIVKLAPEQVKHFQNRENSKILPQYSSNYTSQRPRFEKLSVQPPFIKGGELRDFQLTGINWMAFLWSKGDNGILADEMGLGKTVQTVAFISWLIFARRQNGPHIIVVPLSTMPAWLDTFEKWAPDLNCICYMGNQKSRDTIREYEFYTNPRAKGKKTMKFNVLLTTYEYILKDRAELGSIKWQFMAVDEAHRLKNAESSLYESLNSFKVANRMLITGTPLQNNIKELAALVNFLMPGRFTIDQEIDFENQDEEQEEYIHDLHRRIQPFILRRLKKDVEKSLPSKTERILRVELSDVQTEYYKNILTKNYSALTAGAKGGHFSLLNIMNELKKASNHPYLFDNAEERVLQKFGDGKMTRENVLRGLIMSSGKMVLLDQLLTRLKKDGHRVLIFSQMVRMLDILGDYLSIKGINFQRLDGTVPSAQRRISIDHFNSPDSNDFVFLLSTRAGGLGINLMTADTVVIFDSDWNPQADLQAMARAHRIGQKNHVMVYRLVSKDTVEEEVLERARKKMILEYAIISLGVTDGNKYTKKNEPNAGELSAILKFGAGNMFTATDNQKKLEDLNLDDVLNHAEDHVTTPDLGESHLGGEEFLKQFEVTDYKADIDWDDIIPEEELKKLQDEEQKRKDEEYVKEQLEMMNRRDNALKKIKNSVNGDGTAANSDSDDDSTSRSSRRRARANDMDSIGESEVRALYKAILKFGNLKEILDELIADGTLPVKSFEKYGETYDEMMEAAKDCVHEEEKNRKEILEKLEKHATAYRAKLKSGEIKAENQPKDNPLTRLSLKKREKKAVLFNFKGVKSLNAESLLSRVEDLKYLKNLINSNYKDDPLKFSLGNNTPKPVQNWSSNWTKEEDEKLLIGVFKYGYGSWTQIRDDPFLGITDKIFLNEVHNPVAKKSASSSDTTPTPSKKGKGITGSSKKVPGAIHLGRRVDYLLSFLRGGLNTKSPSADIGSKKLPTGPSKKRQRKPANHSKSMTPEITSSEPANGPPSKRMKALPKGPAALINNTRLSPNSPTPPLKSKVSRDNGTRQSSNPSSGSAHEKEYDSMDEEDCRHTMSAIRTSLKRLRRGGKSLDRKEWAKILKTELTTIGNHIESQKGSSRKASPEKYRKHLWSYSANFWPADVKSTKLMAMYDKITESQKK

Sequence of Protein translocase subunit SecA (Escherichia coli (strain K12)) (P10408 whole entry): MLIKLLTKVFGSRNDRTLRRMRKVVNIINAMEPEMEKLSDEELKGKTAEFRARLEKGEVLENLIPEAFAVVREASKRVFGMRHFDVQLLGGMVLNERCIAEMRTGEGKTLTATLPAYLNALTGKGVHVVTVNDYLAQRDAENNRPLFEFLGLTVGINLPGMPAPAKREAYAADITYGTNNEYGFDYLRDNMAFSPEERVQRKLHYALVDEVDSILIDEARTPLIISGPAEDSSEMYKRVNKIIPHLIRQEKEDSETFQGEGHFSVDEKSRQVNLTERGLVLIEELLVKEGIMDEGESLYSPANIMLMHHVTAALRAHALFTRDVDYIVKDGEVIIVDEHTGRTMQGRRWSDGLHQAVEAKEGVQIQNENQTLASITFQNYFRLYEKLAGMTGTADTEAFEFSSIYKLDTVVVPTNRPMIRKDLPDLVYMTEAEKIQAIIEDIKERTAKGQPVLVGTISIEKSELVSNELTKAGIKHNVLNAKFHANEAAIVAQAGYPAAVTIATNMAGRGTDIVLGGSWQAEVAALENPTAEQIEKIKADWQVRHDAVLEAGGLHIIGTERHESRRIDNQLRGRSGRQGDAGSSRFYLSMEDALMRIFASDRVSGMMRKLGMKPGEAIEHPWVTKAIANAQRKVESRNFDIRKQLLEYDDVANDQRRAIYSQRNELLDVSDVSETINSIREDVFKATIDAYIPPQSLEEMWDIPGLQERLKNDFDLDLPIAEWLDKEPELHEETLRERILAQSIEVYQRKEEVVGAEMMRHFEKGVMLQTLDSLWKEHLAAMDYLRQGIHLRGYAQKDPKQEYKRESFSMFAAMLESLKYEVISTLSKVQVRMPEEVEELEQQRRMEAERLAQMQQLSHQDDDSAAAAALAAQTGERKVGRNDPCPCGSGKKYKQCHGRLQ
Sequence of Sialic acid-binding Ig-like lectin 9 (Homo sapiens) (Q9Y336 whole entry): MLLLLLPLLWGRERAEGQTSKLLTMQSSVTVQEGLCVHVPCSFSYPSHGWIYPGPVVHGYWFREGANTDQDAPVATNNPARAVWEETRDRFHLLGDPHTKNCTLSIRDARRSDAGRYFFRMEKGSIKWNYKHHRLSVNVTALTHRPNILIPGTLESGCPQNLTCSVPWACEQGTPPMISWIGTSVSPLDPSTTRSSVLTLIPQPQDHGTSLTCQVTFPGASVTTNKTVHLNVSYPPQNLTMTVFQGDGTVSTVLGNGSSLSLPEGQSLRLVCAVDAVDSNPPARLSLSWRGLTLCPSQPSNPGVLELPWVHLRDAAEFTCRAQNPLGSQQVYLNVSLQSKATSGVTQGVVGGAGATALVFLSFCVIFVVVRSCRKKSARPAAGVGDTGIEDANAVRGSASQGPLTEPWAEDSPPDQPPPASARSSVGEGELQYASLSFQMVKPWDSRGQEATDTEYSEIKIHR

Row | Compound | Percent Effect [1] [%] | Percent Effect [2] [%] | Percent Effect [3] [%] | Percent Effect (Trypanosoma cruzi) [%] | Percent Effect [4] [%] | Percent Effect [5] [%] | Percent Effect (Homo sapiens) [%] | Percent Effect [6] [%] | Percent Effect [7] [%] | Percent Effect [8] [%]
1 | OC(CN1CCOCC1)CN1CCc2c(ncn2C2CC2)C1 (stereo not given) | -2.85 | 26.7 | -6.52 | -1.21 | -4.88 | 14.3 | 17.9 | 1.58 | 7.69 | -10.6
2 | O=C(c1cc(Cl)c2c(c1)OCCO2)N1CCCC(n2cncn2)C1 (stereo not given) | -2.53 | -5.33 | 5.05 | 0.402 | 1.77 | 1.78 | 6.76 | -0.526 | 0 | 2.59
3 | O=C(c1ccnnc1)N1C[C@@H](OCC2CCOCC2)[C@H]2OCCC[C@H]21 | -4.07 | 1.3 | 6.81 | 5.55 | 14.6 | 0.618 | -6.79 | 0.526 | 7.69 | 96
4 | CS(=O)(=O)NCC1CCCN(C(=O)COCC(F)(F)F)C1 (stereo not given) | -0.972 | 15.4 | 0.69 | 0.845 | 2.87 | 6.57 | 9.12 | 2.39 | 22.9 | -7.07
5 | CNc1snc(C)c1C(=O)N1CCCC(n2nc(C)cc2C)C1 (stereo not given) | -9.36 | 13.3 | 16.1 | 6.02 | -3.1 | 5.68 | -7.89 | 4.74 | 15.4 | -14.8
6 | CCc1nc(C2CCCN2C(=O)c2ccc3c(c2)nc(C)n3C)no1 (stereo not given) | -0.423 | -2.67 | 4.72 | -2.41 | 1.77 | 3.31 | 7.34 | 1.58 | 0 | -6.99
7 | CC(C)CNc1nc(C(=O)/N=c2\[nH]nc(C(C)(C)C)s2)cs1 | 2.26 | 8.11 | -0.928 | -8.83 | 1.75 | 12.3 | 19.4 | 5.85 | 17.1 | 1.47
8 | CC1(C)OCC(CNC(=O)c2cnn(-c3ccc(Cl)cc3)c2N)O1 (stereo not given) | 2.19 | 17.3 | -9.2 | -2.76 | -0.443 | 14 | 15.1 | -6.35 | 2.5 | -22.4
9 | COc1ccc(CN2CCC[C@@H]3CN(C(=O)c4ccco4)C[C@@H]32)cc1 | -4.96 | 11.7 | -12.3 | -3.6 | -4.05 | 17.6 | 3.21 | 3.68 | 10.3 | 0.299
10 | CC(C)c1nc(C2CCCN2CC(=O)Nc2nncs2)no1 (stereo not given) | -6.03 | 16 | 8.36 | 0.402 | -1.33 | 5.17 | 7.39 | 5.79 | 15.4 | 23.5
11 | COc1ccc(CN2C[C@@H]3COC[C@]3(CN(C)C)C2)cc1 | -12.1 | -1.3 | -2.55 | 1.07 | -1.22 | 8.56 | -15 | 4.74 | 7.69 | -0.368
12 | CCCC(=O)N1CCC2(CC1)CC(NC(C)=O)c1ccccc1O2 (stereo not given) | 0.455 | 1.3 | -0.437 | -4.69 | 7.31 | -0.0858 | 6.03 | -1.93 | -5 | -2.27
13 | COc1c(C2CCCN2C(=O)c2cncnc2C)c(C)nn1C (stereo not given) | 0.687 | 20.8 | 0.3 | -7.46 | -3.48 | 18.8 | 21.6 | 3.92 | 9.41 | -6.48
14 | Cc1ccc(NC2CCN(C(=O)c3cccc4ncccc34)CC2)nn1 | -3.89 | 5.33 | -2.08 | -0.803 | 3.99 | -1.61 | 9.09 | 13.2 | 15.4 | -8.9
15 | O=C(Cn1cc(-c2ccccc2)ncc1=O)Nc1ccncc1 | -7.06 | 5.41 | 4.3 | -0.097 | 3.85 | 20 | -4.45 | 6.92 | 17.1 | 90.8
16 | CC(C)NC(=O)C(c1ccccc1)N1CCn2c(nnc2C2CC2)C1 (stereo not given) | -3.99 | 15.4 | -10.1 | 7.61 | -2.87 | 4.86 | 4.59 | 3.35 | 20.5 | -5.56
17 | COC(=O)C1CCN(C(=O)c2ccc(C)c(NS(C)(=O)=O)c2)CC1 | -9.4 | -5.41 | -2.25 | -3.2 | -3.85 | 8.9 | -0.867 | 1.6 | 2.44 | 5.38
18 | O=C(NCCOc1ccc(Cl)cc1)N1CCS(=O)(=O)CC1 | -5.3 | 5.13 | -7.37 | 6.1 | -1.23 | 6.74 | 3.33 | -0.478 | 10.8 | -6.32
19 | CC(=O)N1N=C(c2ccccc2)OC1C(=O)NCCc1cccc(Cl)c1 (stereo not given) | 4.91 | 6.67 | -6.99 | -2.56 | 2.65 | 8.05 | 8.59 | 0 | 10 | -24.5
20 | Cc1noc(C(C)C)c1C(=O)NCCCN1CCCC1 | -2.44 | 26 | 0.986 | 1.12 | -3.48 | 12.1 | 8.55 | 7.84 | 30.6 | -13.2
21 | Cc1nn(C)c(N(C)C)c1CNC(C)COc1cccc(F)c1 (stereo not given) | -4.28 | -5.2 | -1.85 | -6.16 | -2.66 | 5.26 | 9.12 | -3.92 | -4.71 | -2.29
22 | COCC1CN(Cc2ccc(OC)cc2)Cc2nn(C)cc21 (stereo not given) | 0.916 | 22.1 | -1.55 | -9.45 | 12.2 | 18.4 | 20.9 | 6.84 | 2.56 | -2.71
23 | COCCN1C[C@@H]2CN(C(=O)[C@H]3CCCO3)C[C@@H]2C1=O | 0.0627 | 16.9 | -1.76 | -6.38 | 3.65 | 24.5 | 7.75 | 7.73 | 12.5 | -7.63
24 | c1cnc(OCc2nnc3n2CCN(CC2CC2)C3)nc1 | -6.05 | 1.3 | 5.56 | 2.04 | -5.67 | 2.91 | -10.7 | 3.68 | 7.69 | 2.01
